Results on 40 targets are retold here after the supplement of paper PMC10849652.

About 7,900 targets were measured; listed, in parts, are those with a hit and a random draw of the rest. About 0.6% of all pairs of compound and target were hits.

Sequence of UniProt Q9H4G4 (Q9H4G4 whole entry, looked up): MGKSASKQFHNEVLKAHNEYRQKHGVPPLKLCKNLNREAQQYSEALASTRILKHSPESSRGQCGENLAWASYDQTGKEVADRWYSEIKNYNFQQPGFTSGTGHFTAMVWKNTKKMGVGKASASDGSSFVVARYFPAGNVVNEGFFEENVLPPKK
Sequence of UniProt O00165 (O00165 whole entry, looked up): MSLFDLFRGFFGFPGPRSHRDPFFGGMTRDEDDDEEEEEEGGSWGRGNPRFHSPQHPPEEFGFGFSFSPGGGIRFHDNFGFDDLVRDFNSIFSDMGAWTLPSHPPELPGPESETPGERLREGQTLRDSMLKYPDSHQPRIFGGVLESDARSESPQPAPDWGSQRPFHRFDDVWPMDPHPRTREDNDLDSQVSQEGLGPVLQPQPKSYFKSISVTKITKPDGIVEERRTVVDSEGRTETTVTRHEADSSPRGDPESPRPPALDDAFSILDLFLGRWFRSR
Sequence of UniProt P14324 (P14324 whole entry, looked up): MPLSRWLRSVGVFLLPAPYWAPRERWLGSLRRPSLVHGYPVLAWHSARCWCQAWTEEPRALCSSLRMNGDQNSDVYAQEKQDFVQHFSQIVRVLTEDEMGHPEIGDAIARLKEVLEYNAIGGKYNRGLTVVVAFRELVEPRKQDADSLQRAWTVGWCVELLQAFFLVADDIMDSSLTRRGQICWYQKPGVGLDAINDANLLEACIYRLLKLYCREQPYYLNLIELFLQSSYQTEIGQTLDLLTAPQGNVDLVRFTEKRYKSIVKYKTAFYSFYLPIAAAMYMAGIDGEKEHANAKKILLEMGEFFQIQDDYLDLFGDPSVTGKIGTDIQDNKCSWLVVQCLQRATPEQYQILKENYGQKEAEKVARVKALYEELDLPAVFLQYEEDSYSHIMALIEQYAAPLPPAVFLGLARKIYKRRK
Sequence of UniProt Q7Z4H3 (Q7Z4H3 whole entry, looked up): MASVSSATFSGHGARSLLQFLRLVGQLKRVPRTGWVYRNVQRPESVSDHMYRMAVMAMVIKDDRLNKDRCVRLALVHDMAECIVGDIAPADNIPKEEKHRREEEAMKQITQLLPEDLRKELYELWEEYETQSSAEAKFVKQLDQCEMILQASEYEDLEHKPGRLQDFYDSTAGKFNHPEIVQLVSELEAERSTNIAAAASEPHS
Sequence of UniProt P55795 (P55795 whole entry, looked up): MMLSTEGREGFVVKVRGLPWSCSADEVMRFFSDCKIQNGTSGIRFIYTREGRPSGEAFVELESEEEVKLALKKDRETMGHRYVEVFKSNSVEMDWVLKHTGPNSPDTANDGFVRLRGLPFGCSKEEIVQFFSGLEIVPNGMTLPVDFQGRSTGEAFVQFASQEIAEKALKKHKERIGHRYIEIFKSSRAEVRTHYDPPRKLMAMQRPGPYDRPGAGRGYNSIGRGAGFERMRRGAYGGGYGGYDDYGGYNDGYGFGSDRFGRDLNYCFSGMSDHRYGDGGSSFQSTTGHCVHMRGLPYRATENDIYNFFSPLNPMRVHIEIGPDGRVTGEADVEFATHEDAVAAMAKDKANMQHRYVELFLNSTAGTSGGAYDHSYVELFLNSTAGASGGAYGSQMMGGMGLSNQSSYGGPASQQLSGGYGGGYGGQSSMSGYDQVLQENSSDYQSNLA
Sequence of UniProt P23327 (P23327 whole entry, looked up): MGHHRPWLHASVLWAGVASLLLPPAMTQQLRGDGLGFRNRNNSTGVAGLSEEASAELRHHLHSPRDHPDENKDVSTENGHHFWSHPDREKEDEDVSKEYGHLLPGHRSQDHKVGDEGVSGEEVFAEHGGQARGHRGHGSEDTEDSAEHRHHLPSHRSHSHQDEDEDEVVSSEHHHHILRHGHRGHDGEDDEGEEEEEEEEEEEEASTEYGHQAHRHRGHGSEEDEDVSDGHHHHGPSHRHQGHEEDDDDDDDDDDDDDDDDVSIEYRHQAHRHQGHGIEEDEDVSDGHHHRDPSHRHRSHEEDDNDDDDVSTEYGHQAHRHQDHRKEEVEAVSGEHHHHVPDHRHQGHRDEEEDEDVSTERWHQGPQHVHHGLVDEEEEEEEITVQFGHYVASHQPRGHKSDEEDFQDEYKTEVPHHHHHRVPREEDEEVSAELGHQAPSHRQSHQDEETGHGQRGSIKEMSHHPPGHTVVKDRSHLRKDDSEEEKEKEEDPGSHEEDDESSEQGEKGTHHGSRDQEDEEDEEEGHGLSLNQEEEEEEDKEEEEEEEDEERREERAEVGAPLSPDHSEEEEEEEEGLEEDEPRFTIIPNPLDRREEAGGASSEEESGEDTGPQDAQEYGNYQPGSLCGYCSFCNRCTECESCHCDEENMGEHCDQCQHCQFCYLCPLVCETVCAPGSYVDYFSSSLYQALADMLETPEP
Sequence of UniProt Q9UQC2 (Q9UQC2 whole entry, looked up): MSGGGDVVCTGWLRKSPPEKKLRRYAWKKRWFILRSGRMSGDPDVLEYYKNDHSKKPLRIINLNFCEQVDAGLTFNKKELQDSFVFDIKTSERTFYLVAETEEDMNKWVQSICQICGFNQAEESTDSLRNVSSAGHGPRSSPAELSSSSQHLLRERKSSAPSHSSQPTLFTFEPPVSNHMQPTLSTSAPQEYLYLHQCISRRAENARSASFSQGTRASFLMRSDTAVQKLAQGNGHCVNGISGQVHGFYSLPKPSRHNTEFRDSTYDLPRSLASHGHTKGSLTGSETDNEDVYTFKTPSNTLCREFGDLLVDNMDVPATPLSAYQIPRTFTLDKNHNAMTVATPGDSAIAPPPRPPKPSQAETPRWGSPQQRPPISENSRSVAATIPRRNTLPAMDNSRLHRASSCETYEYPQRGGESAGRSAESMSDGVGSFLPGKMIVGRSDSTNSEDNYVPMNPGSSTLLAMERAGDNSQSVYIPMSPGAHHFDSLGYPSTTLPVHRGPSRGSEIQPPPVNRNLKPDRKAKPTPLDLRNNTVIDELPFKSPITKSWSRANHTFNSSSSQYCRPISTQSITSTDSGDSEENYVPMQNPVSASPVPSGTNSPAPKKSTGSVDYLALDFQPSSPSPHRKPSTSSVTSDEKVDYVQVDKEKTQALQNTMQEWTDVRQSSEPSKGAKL
Sequence of UniProt Q9Y248 (Q9Y248 whole entry, looked up): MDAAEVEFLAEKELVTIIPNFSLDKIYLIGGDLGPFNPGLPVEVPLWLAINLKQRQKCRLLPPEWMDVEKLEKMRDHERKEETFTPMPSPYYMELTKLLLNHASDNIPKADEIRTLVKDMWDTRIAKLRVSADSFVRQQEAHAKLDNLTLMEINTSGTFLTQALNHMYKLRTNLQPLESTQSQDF
Sequence of UniProt P09105 (P09105 whole entry, looked up): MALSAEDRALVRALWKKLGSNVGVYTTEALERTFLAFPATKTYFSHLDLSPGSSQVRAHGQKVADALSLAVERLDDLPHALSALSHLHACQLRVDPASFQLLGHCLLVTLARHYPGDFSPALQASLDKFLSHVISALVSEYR
Sequence of UniProt Q8N4A0 (Q8N4A0 whole entry, looked up): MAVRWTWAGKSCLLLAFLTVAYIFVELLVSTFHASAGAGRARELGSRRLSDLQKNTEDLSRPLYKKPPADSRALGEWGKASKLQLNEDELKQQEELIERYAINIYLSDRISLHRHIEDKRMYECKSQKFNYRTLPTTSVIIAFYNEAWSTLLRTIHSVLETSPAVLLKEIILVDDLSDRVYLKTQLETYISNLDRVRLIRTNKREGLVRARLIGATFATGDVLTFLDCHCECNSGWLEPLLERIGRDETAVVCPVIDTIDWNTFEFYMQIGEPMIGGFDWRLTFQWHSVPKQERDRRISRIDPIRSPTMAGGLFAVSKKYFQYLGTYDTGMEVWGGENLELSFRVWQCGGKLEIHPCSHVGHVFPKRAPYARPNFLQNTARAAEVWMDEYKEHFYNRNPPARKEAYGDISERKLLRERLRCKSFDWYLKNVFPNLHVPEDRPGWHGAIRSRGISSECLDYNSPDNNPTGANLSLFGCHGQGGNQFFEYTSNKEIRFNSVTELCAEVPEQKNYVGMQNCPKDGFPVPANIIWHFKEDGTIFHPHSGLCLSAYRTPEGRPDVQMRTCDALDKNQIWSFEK
Sequence of UniProt Q9Y613 (Q9Y613 whole entry, looked up): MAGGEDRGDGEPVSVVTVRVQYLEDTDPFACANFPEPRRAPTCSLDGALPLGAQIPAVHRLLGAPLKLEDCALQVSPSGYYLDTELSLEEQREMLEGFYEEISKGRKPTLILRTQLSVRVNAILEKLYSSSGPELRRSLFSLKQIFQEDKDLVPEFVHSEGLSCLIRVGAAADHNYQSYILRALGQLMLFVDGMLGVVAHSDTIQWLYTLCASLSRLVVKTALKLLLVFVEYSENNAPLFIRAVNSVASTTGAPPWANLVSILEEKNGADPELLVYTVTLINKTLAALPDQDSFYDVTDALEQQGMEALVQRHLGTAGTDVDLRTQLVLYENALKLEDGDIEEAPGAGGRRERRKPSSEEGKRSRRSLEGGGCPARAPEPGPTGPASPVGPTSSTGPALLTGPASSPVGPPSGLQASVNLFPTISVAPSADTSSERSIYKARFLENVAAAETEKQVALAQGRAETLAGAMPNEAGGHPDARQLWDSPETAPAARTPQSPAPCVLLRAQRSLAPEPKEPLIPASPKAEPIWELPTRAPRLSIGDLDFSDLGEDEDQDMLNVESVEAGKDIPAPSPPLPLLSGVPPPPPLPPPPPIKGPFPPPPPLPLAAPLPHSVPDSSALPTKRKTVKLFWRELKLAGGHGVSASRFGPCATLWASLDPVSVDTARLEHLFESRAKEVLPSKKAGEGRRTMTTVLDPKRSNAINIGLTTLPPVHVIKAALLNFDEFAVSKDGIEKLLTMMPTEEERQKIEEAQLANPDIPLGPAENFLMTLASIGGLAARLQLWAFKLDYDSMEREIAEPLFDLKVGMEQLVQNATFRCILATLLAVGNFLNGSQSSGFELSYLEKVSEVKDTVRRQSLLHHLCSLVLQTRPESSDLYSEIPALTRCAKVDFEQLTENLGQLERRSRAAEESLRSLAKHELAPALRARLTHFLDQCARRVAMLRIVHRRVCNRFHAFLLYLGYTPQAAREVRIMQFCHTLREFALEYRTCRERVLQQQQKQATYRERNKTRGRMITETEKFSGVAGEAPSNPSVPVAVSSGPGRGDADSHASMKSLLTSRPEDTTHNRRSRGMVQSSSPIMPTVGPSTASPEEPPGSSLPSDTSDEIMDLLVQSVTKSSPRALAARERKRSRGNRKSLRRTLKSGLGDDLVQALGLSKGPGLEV

Compound in this experiment: c1cn2cc(-c3ccc4cn[nH]c4c3)nc(Nc3ccc(N4CCOCC4)cc3)c2n1 [entospletinib]
The experiment is described as follows: log2 fold change, soluble protein after heating vs DMSO (PISA); higher = thermal stabilisation; K562 cells, 10 uM, 30 min; active = over 0.2 and 3.5 SD of the protein, either way, in both replicates (recomputed). In short, it runs like this:
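K562 cells at 2×10^6 cells/mL were treated with 10 μM compound for 30 min. Aliquots were heated for 3 min across 48°C-58°C, pooled, and extracted in PBS with 0.5% NP-40 at 4°C; soluble protein was the supernatant after 21,000xg for 90 min. Soluble protein was quantified by TMTpro 16plex LC-MS/MS with channel sums equalised, and reported as log2 fold change in thermal stability against DMSO controls, with values from duplicates.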
On to HAT1 (UniProt O14929), for which the log2 fold change is -0.021 (inactive).

For the target GTF2B (UniProt Q00403), the log2 fold change was -0.04 (inactive).

Take HMGN2 (UniProt P05204): the log2 fold change was 0.111 (inactive).

Turning to HPCAL1 (UniProt P37235), the log2 fold change is 0.023 (inactive).

As to GINS2 (UniProt Q9Y248), the log2 fold change was 0.012 (inactive).

On to HRC (UniProt P23327), for which the log2 fold change was 0.032 (inactive).

Take GTF3A (UniProt Q92664): the log2 fold change is 0.033 (inactive).

Turning to GTF2H3 (UniProt Q13889), the log2 fold change was 0.087 (inactive).

Consider ICAM1 (UniProt P05362), for which the log2 fold change was -0.007 (inactive).

HNRNPK isoform 3 (UniProt P61978): the log2 fold change is 0.003 (inactive).

In the case of FUCA1 (UniProt P04066), the log2 fold change was -0.018 (inactive).

Turning to GBA2 (UniProt Q9HCG7), the log2 fold change is -0.108 (inactive).

As to FYB1 isoform 3 (UniProt O15117), the log2 fold change is 0.036 (inactive).

In the case of HMGB3 (UniProt O15347), the log2 fold change was 0.097 (inactive).

With GTPBP6 (UniProt O43824), the log2 fold change was -0.092 (inactive).

Turning to HEATR3 (UniProt Q7Z4Q2), the log2 fold change was 0 (inactive).

For GPS2 (UniProt Q13227), the log2 fold change is 0.058 (inactive).

With FUCA2 (UniProt Q9BTY2), the log2 fold change is -0.016 (inactive).

For the target FAT2 (UniProt Q9NYQ8), the log2 fold change was 0.119 (inactive).

Take GSR (UniProt P00390): the log2 fold change was -0.047 (inactive).

For the target GSTM4 (UniProt Q03013), the log2 fold change is 0.036 (inactive).

Take HAX1 (UniProt O00165): the log2 fold change is 0.028 (inactive).

On to GAB2 (UniProt Q9UQC2), for which the log2 fold change is 0.046 (inactive).

For GLB1 (UniProt P16278), the log2 fold change was 0.022 (inactive).

Turning to GPKOW (UniProt Q92917), the log2 fold change was -0.025 (inactive).

As to HNRNPF (UniProt P52597), the log2 fold change is 0.046 (inactive).

As for HNRNPH2 (UniProt P55795), the log2 fold change is 0.009 (inactive).

For GDE1 (UniProt Q9NZC3), the log2 fold change is 0 (inactive).

Turning to GTF2E1 (UniProt P29083), the log2 fold change was -0.048 (inactive).

For the target GALK1 isoform 2 (UniProt P51570), the log2 fold change was -0.103 (inactive).

As for FRA10AC1 isoform 3 (UniProt Q70Z53), the log2 fold change is -0.003 (inactive).

Consider HDDC2 (UniProt Q7Z4H3), for which the log2 fold change is -0.001 (inactive).

With FDPS (UniProt P14324), the log2 fold change is -0.007 (inactive).

On to GLIPR2 (UniProt Q9H4G4), for which the log2 fold change is 0.055 (inactive).

For the target HBZ, A0A494C057, the log2 fold change was -0.048 (inactive).

FUT8 (UniProt Q9BYC5): the log2 fold change is -0.048 (inactive).

In the case of GMEB1 (UniProt Q9Y692), the log2 fold change is -0.027 (inactive).

In the case of GALNT4 (UniProt Q8N4A0), the log2 fold change was -0.015 (inactive).

FHOD1 (UniProt Q9Y613): the log2 fold change is 0.209 (inactive).

Regarding HBQ1 (UniProt P09105), the log2 fold change is 0.001 (inactive).
